Rows were chosen to be rich in hits. Some 4.3% of all compounds tested hit in one or more screens of this group.
GLP1R inv ag: qHTS of GLP-1 Receptor Inverse Agonists (Inhibition Mode); AID 624417, 2012; HEK293 GLP-1R CRE-luciferase, luminescence, 24 h; GLP-1R form is constitutively active; Glucagon-like peptide 1 receptor (Homo sapiens), P43220; actives 1.6% (n = 410,000); Potency, µM (series often up to 38.3 µM), without a hit: at the highest dose activity change, negative = inhibition, usual class: inhibitors; further: potency means the concentration at half of the fitted maximal effect; on the % scale 0 is the no-effect control and ±100 the full control effect; nearly all actives have a fitted effect of over 55% in size
Target sequence (P43220 whole entry, looked up): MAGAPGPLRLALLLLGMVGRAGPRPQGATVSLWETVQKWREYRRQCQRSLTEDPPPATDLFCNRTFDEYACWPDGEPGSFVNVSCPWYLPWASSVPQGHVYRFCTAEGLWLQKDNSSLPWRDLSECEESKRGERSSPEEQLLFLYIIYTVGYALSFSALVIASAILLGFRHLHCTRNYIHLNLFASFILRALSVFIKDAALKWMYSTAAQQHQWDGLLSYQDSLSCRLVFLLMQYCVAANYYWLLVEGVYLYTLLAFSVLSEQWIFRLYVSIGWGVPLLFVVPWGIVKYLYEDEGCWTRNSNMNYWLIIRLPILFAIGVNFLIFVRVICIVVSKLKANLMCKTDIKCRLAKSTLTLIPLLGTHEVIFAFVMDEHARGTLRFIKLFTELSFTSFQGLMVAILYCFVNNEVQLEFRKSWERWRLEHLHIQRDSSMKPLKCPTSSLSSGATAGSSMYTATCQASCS
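Inverse agonism was detected as reduced cAMP-driven luciferase luminescence after 24 h compound treatment. The cells were HEK293 clones expressing constitutively active human GLP-1R with the reporter. Reporter-only and GPR119 cell lines served as counterscreen controls.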
D3 ag: qHTS of D3 Dopamine Receptor Agonist: qHTS | D(3) dopamine receptor (Homo sapiens), P35462 | D3R DiscoveRx beta-arrestin cells, luminescence, 90 min | max activation, % | actives 0.58% (n = 410,000); in the data active means max activation above about 30%; further: 0% is about no effect
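Agonist-mode cell screen: cells plated at 1500/well and incubated overnight at 37 °C, then exposed to library compounds for 90 min at 37 °C. Detection reagent was added for 30–60 min at room temperature, and luminescence was read.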
D3 antag: qHTS of D3 Dopamine Receptor Antagonist: qHTS. D(3) dopamine receptor (Homo sapiens), P35462. D3R cells, DiscoveRx beta-arrestin luminescence, antagonist mode; hits give low values. max response, negative = inhibition, %. actives 2.5% (n = 360,000). AID 652054, 2013; in the data active means max response below about -50%; inconclusive means no clear call, values can overlap the other calls; further: on the % scale 0 is the no-effect control and ±100 the full control effect
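Cells plated overnight at 1500 cells/well, then exposed to library compounds with dopamine controls for 90 minutes at 37 degrees C. DiscoveRx reagent added for 30–60 minutes at room temperature; luminescence read, quantitative HTS format.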
GLP-1R agonist: qHTS of GLP-1 Receptor Agonists. AID 624172, 2012. Glucagon-like peptide 1 receptor (Homo sapiens), P43220. Potency, µM (top dose mostly 45.6 µM), without a hit: at the highest dose activation, actives largely listed as activators. actives 0.007% (n = 380,000). HEK293 GLP-1R CRE-luciferase, luminescence, 4-6 h; cells express a hypersensitive GLP-1R form; further: potency means the concentration at half of the fitted maximal effect; % of control where 0% means no effect
Numbers without * were called inactive; ? = inconclusive; nt = not tested or not shown; [ ] = dose if it differs, or a comment. Unless noted, the call rests on the fitted dose curve; in most records, active means well fitted curve in the direction sought with a large enough effect; inconclusive means small, poorly fitted or top-dose-only effect, or another doubt; inactive means no such curve, though single readings can be large; an effect the other way counts as inactive or inconclusive.

SMILES	GLP1R inv ag	D3 ag	D3 antag	GLP-1R agonist
Cc1ccc(SCc2c(C(=O)N/N=C/c3ccc4c(c3)OCO4)nnn2-c2nonc2N)cc1	0%	-7	-2	-6%
Cc1cccc(-n2ncc3c(N4CCN(c5ccccc5)CC4)ncnc32)c1	7%	9	nt	nt
COc1ccccc1NS(=O)(=O)c1ccc(C)c(NC(=O)NC2CCCCC2)c1	11µM*	-11	10	5%
O=C(Nc1nnc(-c2ccccc2)s1)c1cc(S(=O)(=O)N2CCOCC2)c(Cl)cc1Cl	5%	3	-70*	0%
CCOc1ccc(C(=O)Nc2cc(C)ccn2)cc1	4µM*	4	0	-3%
CCO[C@@H]1OC(C(=O)Nc2ccccc2)=C[C@H](c2ccc(C(F)(F)F)cc2)[C@H]1CCCO	4.5µM*	17	12	-1%
Cc1onc(-c2ccccc2Cl)c1C(=O)Nc1ccc(Cl)cn1	?	-4	?	4%
C[C@H]1CN([C@@H](C)CO)C(=O)CCCn2nncc2CO[C@@H]1CN(C)Cc1ccc2c(c1)OCCO2	-3%	-5	-24	-6%
COc1ccc(C(=O)Nc2ccc(C)cn2)c(OC)c1	2µM*	2	-14	-18%
COCCNC(=S)NN=C1CCCCC1	-9%[7.66 µM]	-2	-7	-1%
CCc1cccc(C)c1NC(=O)Cn1nc(C)c2nn(-c3ccc(Cl)cc3)c(C)c2c1=O	4%	7	nt	nt
CCOC(=O)c1ccc(NC(=O)c2sc3ccccc3c2Cl)cc1	13%	6	nt	nt
COc1ccc(-n2c(=S)[nH]c3cc(C(=O)NCc4ccccc4OC)ccc3c2=O)c(OC)c1	?	8	-13	-1%
COc1cccc(NC(=O)Cn2c(=O)n(Cc3ccc4c(c3)OCO4)c(=O)c3oc4ccccc4c32)c1	-1%	-4	nt	nt
COc1ccc(/C=N/OCC(=O)NC(c2ccccc2)c2ccccc2)c(OC)c1	8.9µM*	18	22	1%
Cc1ccc(NC(=O)CS(=O)CC(=O)N(CC(=O)NC(C)(C)C)c2cccc(C)c2C)cc1 (configuration not stated)	?	32*	2	1%
Cc1ccc(O)c(CN(C)Cc2cc(C)ccc2O)c1	13µM*	-29	?	6%
Cc1cc(-c2ccc(C)c(S(=O)(=O)N(C)c3ccc(C)c(C)c3)c2)on1	?	7	nt	nt
CCOC(=O)c1c(-c2ccccc2)csc1NC(=O)c1ccc(N2C(=O)CCC2=O)cc1	1%	57*	35	-17%
CC(C)(C)OC(=O)N1CCC(c2c(C(=O)NCC3CCN(C4CCCC4)C3)cnn2-c2ccccc2)CC1 (configuration not stated)	?	17	11	11%
CCCOc1ccc(C2=CC(=O)C[C@H](c3ccc(OC)cc3)C2)cc1	?	36*	51	9%
COc1ccc(-c2cc(=O)c3c(O)c(OC)c(OC)c(OC)c3o2)cc1	9%	12	18	13%
COC(=O)c1cc(Cl)c(N)cc1OC	0%	-3	-11	0%
OCC1OC([S-])[C@H](O)C(O)C1O.[Au+] (some centres not stated)	nt	nt	nt	-3%
Cc1ccc2cc(CN(CCN3CCCC3)C(=O)Nc3ccc(F)cc3)c(=O)[nH]c2c1C	?	-24	-78*	4%
SMILES	GLP1R inv ag	D3 ag	D3 antag	GLP-1R agonist
Cc1cccc(NC(=O)C(NS(=O)(=O)c2cccc3nsnc23)c2ccccc2)c1C (configuration not stated)	-24%	-10	nt	nt
COc1cccc(CCC2C(=O)CCCC2=O)c1	22%	-2	-7	1%
Nc1nonc1-c1nc2ccccc2n1Cc1c(Cl)cccc1Cl	5%	17	nt	nt
Cc1nc(NC(=O)c2ccc(Br)s2)sc1C(=O)N(C)C	0%	3	-69*	-2%
CCOc1ccccc1NC(=O)COc1cccc2c(=O)n(CCOC)ccc12	6%	12	nt	nt
COc1ccc(/C=C/C(=O)NC(=S)NNC(=O)Cc2cccs2)cc1OC	3%	1	-72*	5%
O=[N+]([O-])c1c(NCCCO)cc(N2CCCCCC2)c2nonc12	62%	-9	13	15%
CCc1ccc(CNC(=O)C2CCCN(c3nnc(C)c4c(C)n(-c5ccc(OC)cc5)nc34)C2)cc1 (configuration not stated)	22%	31*	nt	nt
Cc1cc(C)nc(N/N=C/C2=C(O)CC(c3ccc(F)cc3)CC2=O)n1 (configuration not stated)	?	-26	-121*	0%
O=[N+]([O-])c1ccc(/C=N/NC(=S)Nc2ccccc2F)o1	4%	6	?	3%
O=C(CCN1C(=O)COc2ccccc21)NCCCN1CCc2ccccc2C1	2%	-26	-93*	10%
CC(C)C[C@H]1CN([C@@H](CC(C)C)CN2CCCC2CN2C(=S)NC[C@@H]2Cc2ccccc2)C(=S)N1CC1CCCCC1 (some centres not stated)	30%	-15	-112*	-3%
CC1CCN(CCCNc2cc(NCCO)c([N+](=O)[O-])c3nonc23)CC1	13%	-24	-20	-5%
CCN(CC)S(=O)(=O)c1cc(NC(=O)CN2CCN(c3ccccn3)CC2)ccc1C	-30%	91*	6	2%
COc1ccc(CN2CCC(C(=O)c3ccc(Cl)cc3)CC2)cc1	?	-20	-88*	3%
CC(=O)Oc1ccc(-c2ccc(C(=O)Nc3cccc(S(=O)(=O)N4CCOCC4)c3)cc2)cc1	1.4µM*	-1	2	0%
CN(C)S(=O)(=O)c1ccc(NC(=S)NC(=O)c2cccs2)cc1	7%	10	-21	7%
Cc1occc1-c1nnc(SCC(=O)Nc2ccccc2)n1CCc1ccccc1	11µM*	-5	-3	1%
O=C(NCc1ccc2c(c1)OCO2)c1ccc(N2CCCCCC2)c([N+](=O)[O-])c1	?	-11	-60*	8%
Cc1nc2nc(C)n(CCN3CCOCC3)c(=O)c2c(-c2cccc([N+](=O)[O-])c2)c1C(=O)CCCCCCCCCCN1CCC(c2ccccc2)(c2ccccc2)CC1	2.8µM*	-6	-93*	-9%
COc1ccc(-c2ccc(NS(=O)(=O)c3cccc(Cl)c3)cc2)nn1	1%	-2	nt	nt

Screens as filed in PubChem BioAssay.
